{"source": "PubChem BioAssay (NCATS)", "note": "Inconclusive results are not listed. Values without a mark were called inactive. Activity calls are given as the source filed them. The call rests on the fitted dose curve; in most records, active means well fitted inhibition curve with a large enough effect; inconclusive means small, poorly fitted or top-dose-only effect; inactive means no such curve, though single readings can be large or run the other way. Potency means the concentration at half of the fitted maximal effect.", "data": [{"test": "BET inhibitor-based combinations targeting novel dependencies in MECOM-rearranged (r) AML: MV-4-11 cell line (AID 2202233); further: nearly all actives have a fitted effect of over 45% in size", "details": "MV-4-11 AML viability, CellTiter-Glo luminescence, 48 h; series mostly up to 46 µM", "description": "Ecotropic viral insertion site 1 (EVI1) is located on chromosome 3q26.2 as part of the MECOM (MDS and EVI1 complex) locus. Under normal hematopoiesis, EVI1 is a regulator of hematopoietic stem cell maintenance and self-renewal and EVI1 levels decrease as the cells differentiate. In approximately 5-10% of de novo acute myeloid leukemia (AML) EVI1 is aberrantly expressed, including Chromosomal inv(3)(q21;q26.2) or t(3;3)(q21;q26.2) alterations (MECOM-r) that account for about 50% of AML with EVI1 overexpression 31. AMLs with high levels of EVI1 have a poor prognosis and an overall survival time averaging between 10-14 months. EVI1 overexpression confers resistance in leukemia cells, highlighting the need to develop new targeted therapies for EVI1 overexpressing AMLs. Here, we performed an unbiased chemical drug screening by evaluating the single agent activity of a collection of 2,480 oncology-focused, approved and investigational drugs (NCATS Mechanism Interrogation Plates, MIPE v5.0) against a panel of seven AML cell lines. These included four MECOM-r cell-lines (AML-191, AML-194, UCSD-AML1 and HNT-34) and three non-MECOM-r AMLs (MV4-11, OCI-AML3 and SET-2). Exploiting the mechanistic redundancy built in the library, we identified target-level sensitivities in MECOM-r AML cells and relative activity as compared to other AML subtypes.\nA collection of 2480 mechanistically annotated dugs (MIPE v5.0) was used to screen four 3q26.2 rearranged AML cell lines and three non-3q26.2 rearranged AML cell lines. This library purposely exploits redundancy by including multiple inhibitors of key onco-targets, while simultaneously encompassing mechanistic diversity, targeting more than 800 distinct mechanisms of action. Briefly, cells were seeded in 5 uL of growth media using a Multidrop Combi dispenser into 1536 well white polystyrene tissue culture treated plates (Corning) at a density of 500cells/well. For each cell-line, for each of the 2480 drugs in MIPE v5.0 library, an 11-point dose curve was generated via a 1536 pin-tool. Plates were incubated for 48 hr at standard incubator conditions, covered by a stainless steel gasketed lid to prevent evaporation. Cell viability was determined by luminescence based, Cell Titer Glo assay (Promega). In detail, 3 uL of Cell Titer Glo were added to each well and plates were incubated at room temperature for 15 min with a stainless-steel lid in place. Luminescence readings were taken using a Viewlux (PerkinElmer) with a 2 s exposure time per plate. Compound dose-response curves were normalized to DMSO and empty well controls on each plate. Quantitative drug activity data from dose-response curves was determined utilizing area Under the Curve (AUC) and Z-transformed AUC (Z-AUC, a mean-centering transformation applied to each individual cell-line screened).", "values": [{"smiles": "COc1ccccc1N1CCN(CC(O)COc2cccc3ccccc23)CC1", "note": "(stereo not given)", "Potency": "14.8 µM (active)"}, {"smiles": "Cc1cc(C)c(CNC(=O)c2cc(-c3ccc(CN4CCOCC4)cc3)cc3c2cnn3C2CCCC2)c(=O)[nH]1", "Potency": "29.5 µM (active)"}, {"smiles": "COc1cc([C@@H]2c3cc4c(cc3[C@H](O)[C@H]3COC(=O)[C@H]23)OCO4)cc(OC)c1OC", "Potency": "0.0417 µM (active)"}, {"smiles": "CC(=O)NC(CS)C(=O)O", "note": "(stereo not given)", "Potency": "inactive"}, {"smiles": "CN(Cc1cc(Br)cc(Br)c1N)C1CCCCC1", "Potency": "inactive"}, {"smiles": "C[C@@H]1C[C@H]2[C@@H]3CCC4=CC(=O)C=C[C@]4(C)[C@@]3(Cl)[C@@H](O)C[C@]2(C)[C@@]1(OC(=O)c1ccco1)C(=O)CCl", "Potency": "23.5 µM (active)"}, {"smiles": "Cc1ccn(-c2ccc(-c3ncco3)cc2)c(=O)c1-c1ccc2nc(N)ncc2c1", "Potency": "6.61 µM (active)"}, {"smiles": "COc1cc2c(Nc3ccc(Br)cc3F)ncnc2cc1OCC1CCN(C)CC1", "Potency": "3.32 µM (active)"}, {"smiles": "Nc1[nH]c(=O)ncc1F", "Potency": "inactive"}, {"smiles": "CCOc1cc(C(=O)N2CCC(N3CCN(C)CC3)CC2)ccc1Nc1ncc2c(n1)N(C1CCCC1)c1ccccc1C(=O)N2C", "Potency": "1.66 µM (active)"}, {"smiles": "O=c1[nH]cnc2[nH]ncc12", "Potency": "inactive"}, {"smiles": "COc1c(C)cc(NC(=O)c2nn(Cc3ccc(F)cc3)c3c2CN(C(=O)c2ccc[nH]2)C[C@]3(C)C(N)=O)cc1C", "viability, % of control": "114% [at 8.46 µM]"}, {"smiles": "CC(C)(Sc1cc(C(C)(C)C)c(O)c(C(C)(C)C)c1)Sc1cc(C(C)(C)C)c(O)c(C(C)(C)C)c1", "Potency": "inactive"}, {"smiles": "Cc1ccc(C(N)=O)cc1Nc1nccc(-c2cn(C(C)C)c3cnccc23)n1", "Potency": "0.0833 µM (active)"}, {"smiles": "O=c1[nH]c([C@@H]2CCCN2)nc2c1oc1ccc(Cl)cc12", "Potency": "13.2 µM (active)"}, {"smiles": "COc1cc(S(C)(=O)=O)ccc1Nc1nc2ccc(-c3ccc(NC(=O)[C@H](C)c4ccc(F)cc4)cc3)cn2n1", "Potency": "1.18 µM (active)"}, {"smiles": "COc1cccc(OC)c1-c1cc(C(=O)NC2(C(=O)O)C3CC4CC(C3)CC2C4)nn1-c1ccnc2cc(Cl)ccc12", "note": "(stereo not given)", "Potency": "inactive"}, {"smiles": "Nc1ncn([C@@H]2O[C@H](CO)[C@@H](O)[C@H]2O)c(=O)n1", "Potency": "3.32 µM (active)"}, {"smiles": "Oc1ccc(C2=Cc3ccc(O)cc3OC2)cc1", "Potency": "0.662 µM (active)"}, {"smiles": "O=C1CN2Cc3c(ccc(Cl)c3Cl)N=C2N1", "Potency": "inactive"}, {"smiles": "N[C@@H]1CONC1=O", "Potency": "inactive"}, {"smiles": "CCOc1ccn(-c2ccc(F)cc2)c(=O)c1C(=O)Nc1ccc(Oc2ccnc(N)c2Cl)c(F)c1", "Potency": "1.48 µM (active)"}, {"smiles": "OCCN1CCN(CCCN2c3ccccc3Sc3ccc(C(F)(F)F)cc32)CC1", "Potency": "18.6 µM (active)"}, {"smiles": "Cn1c(=O)c2[nH]cnc2n(C)c1=O", "Potency": "inactive"}, {"smiles": "CN(C)c1ccc(C(=C2C=CC(=[N+](C)C)C=C2)c2ccc(N(C)C)cc2)cc1", "Potency": "0.662 µM (active)"}, {"smiles": "O=C1NC(=O)C(c2cnc3ccccn23)=C1c1cn2c3c(cccc13)CN(C(=O)N1CCOCC1)CC2", "Potency": "0.0934 µM (active)"}, {"smiles": "NCCS(=O)(=O)O", "Potency": "inactive"}, {"smiles": "Cc1ccc(C(=O)Nc2cccc(C(F)(F)F)c2)cc1-c1ccc2nc(NCCN3CCOCC3)ncc2c1", "Potency": "2.35 µM (active)"}, {"smiles": "CS(=O)(=O)c1ccc(-c2nnc(/C=C/c3nnc(-c4ccc(C#N)cc4)o3)n2-c2ccccc2Cl)nc1", "Potency": "10.5 µM (active)"}, {"smiles": "CC(O)c1cc(C(=O)N[C@@H](C)Cn2ccc(-c3ccc(C#N)c(Cl)c3)n2)n[nH]1", "note": "(stereo not given in full)", "Potency": "inactive"}, {"smiles": "N#CC1(c2ccc(NC(=O)c3cccnc3NCc3ccncc3)cc2)CCCC1", "Potency": "14.8 µM (active)"}, {"smiles": "Cc1cnc(NC(=O)C2=C(O)c3ccccc3S(=O)(=O)N2C)s1", "Potency": "inactive"}, {"smiles": "Cc1ccc(S(=O)(=O)N[C@@H](Cc2ccccc2)C(=O)CCl)cc1", "Potency": "13.2 µM (active)"}, {"smiles": "O=C(c1ccccc1)c1ccc2n1CCC2C(=O)O", "note": "(stereo not given)", "Potency": "inactive"}, {"smiles": "O=C1C(Cl)=C(NCCN2CCOCC2)C(=O)c2ncccc21", "Potency": "2.09 µM (active)"}, {"smiles": "CCc1cccc2c3c([nH]c12)[C@@](CC)(CC(=O)O)OCC3", "Potency": "inactive"}, {"smiles": "CN(C)CCN1C(=O)c2cccc3cc(N)cc(c23)C1=O", "Potency": "3.72 µM (active)"}, {"smiles": "CC(C)(O)CNc1nc(Nc2ccnc(C(F)(F)F)c2)nc(-c2cccc(C(F)(F)F)n2)n1", "Potency": "20.9 µM (active)"}, {"smiles": "COc1cc2c(N3CCN(C(=O)Nc4ccc(OC(C)C)cc4)CC3)ncnc2cc1OCCCN1CCCCC1", "Potency": "0.59 µM (active)"}, {"smiles": "O=C(NCCCNc1nc(Nc2cccc(NC(=O)N3CCCC3)c2)ncc1I)c1cccs1", "Potency": "0.662 µM (active)"}]}]}
